The campaign covered roughly 330,000 compounds. About 3,800 (1.2%) were called active. The sample holds actives, similar compounds and a random draw of the others, so the mix is not that of the screen. Rule as the data show it: active = inhibition above about 15%; inconclusive = no clear call, values can overlap the other calls; inactive = below that.
Each compound was assayed against NAD-dependent protein deacylase sirtuin-5, mitochondrial (Homo sapiens) (UniProt Q9NXA8) (assay: SIRT5 desuccinylase inhibitors, primary screen, biochemical, fluorescence imaging, single point, set 5 (AID 652115)). Details: Purified SirT5, succinyl-peptide AMC, trypsin-coupled fluorescence; at 15 µM; hits give high values.
Sequence of NAD-dependent protein deacylase sirtuin-5, mitochondrial (Homo sapiens) (Q9NXA8 whole entry, looked up): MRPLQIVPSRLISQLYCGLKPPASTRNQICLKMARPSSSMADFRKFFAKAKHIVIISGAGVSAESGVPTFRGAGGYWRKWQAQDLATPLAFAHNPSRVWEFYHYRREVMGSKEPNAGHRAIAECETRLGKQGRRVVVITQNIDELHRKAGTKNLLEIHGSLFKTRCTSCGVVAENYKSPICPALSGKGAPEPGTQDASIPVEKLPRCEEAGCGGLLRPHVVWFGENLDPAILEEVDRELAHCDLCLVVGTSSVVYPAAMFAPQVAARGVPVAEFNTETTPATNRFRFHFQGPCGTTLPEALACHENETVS
With CO[C@H]1CN(C)C(=O)c2ccc(NC(=O)Nc3ccc(Cl)cc3)cc2OC[C@H](C)N(C(=O)Nc2c(C)noc2C)C[C@@H]1C the inhibition was -0.008% (inactive).
For C[C@H]1CN([C@@H](C)CO)S(=O)(=O)c2ccc(C3=CCCC3)cc2O[C@@H]1CN(C)Cc1ccccc1, the inhibition was 24.3% (active).
O=C(C[C@@H]1C[C@@H]2c3cc(NC(=O)C4CCC4)ccc3O[C@@H]2[C@@H](CO)O1)NCc1ccccc1 was tested, and the inhibition was 5.94% (inactive).
With O=C(C[C@@H]1CC[C@@H]2[C@H](COC[C@@H](O)CN2Cc2ccc(Cl)cc2)O1)NCc1ccccc1Cl the inhibition was -1.3% (inactive).
For COc1ccccc1NC(=O)CCCc1c[nH]c2ccccc12, the inhibition was -1.4% (inactive).
Cc1cc(C(=O)Nc2nnc(C3CC3)s2)c(C)s1 was tested, and the inhibition was -4.14% (inactive).
In the case of COc1ccc(CN(C)C[C@H]2Oc3c(NS(=O)(=O)c4ccccc4)cccc3C(=O)N([C@H](C)CO)C[C@@H]2C)cc1, the inhibition is reported as 6.84% (inactive).
COC(=O)C[C@H]1CC[C@H]2[C@@H](COc3ccc(NC(=O)C4CC4)cc3C(=O)N2C)O1 was tested, and the inhibition was 4.29% (inactive).
In the case of Cc1c(C(N)=O)sc2ncn(CCOc3ccccc3)c(=O)c12, the inhibition is reported as 25.5% (active).
CN(CCO)c1ccc(/C=N/Nc2nncc3ccccc23)cc1 was tested, and the inhibition was 25% (active).
For COc1ccc(Cn2c(=S)[nH]c3cc(C(=O)NCCCN4CCOCC4)ccc3c2=O)cc1, the inhibition was -1.07% (inactive).
With CC(C)(O)C#Cc1ccc(CNC[C@H]2O[C@@H](n3cnc4c(=O)[nH]c(N)nc43)[C@H](O)[C@@H]2O)s1 the inhibition was -5.95% (inactive).
For CCCC#Cc1ccc([C@H]2[C@@H](CO)N3CCCCN(S(=O)(=O)CC)C[C@H]23)cc1, the inhibition was -3.78% (inactive).
In the case of N#Cc1c(C(F)(F)F)cc(-c2cccs2)nc1N1CCCCC1, the inhibition is reported as 5.73% (inactive).
For C[C@H]1CN([C@@H](C)CO)C(=O)Cc2cc(NC(=O)Cn3cnnn3)ccc2O[C@@H]1CN(C)Cc1ccc(-c2ccccc2)cc1, the inhibition was 4.01% (inactive).
COc1cccc(NC(=O)CN(C)CC(=O)Nc2ccc3c(c2)CCC3)c1 was tested, and the inhibition was 2.3% (inactive).
With CCCC#Cc1ccc2c(c1)O[C@@H](CN(C)S(=O)(=O)c1cccc(OC)c1)[C@H](C)CN([C@@H](C)CO)S2(=O)=O the inhibition was 0.047% (inactive).
For C[C@H]1CN([C@@H](C)CO)S(=O)(=O)c2ccc(C3=CCCC3)cc2O[C@H]1CN(C)C(=O)Nc1ccc2c(c1)OCO2, the inhibition was 16.2% (active).
In the case of COCC(=O)Nc1ccc2c(c1)C(=O)N(C)C[C@@H](OC)[C@H](C)CN(C(=O)c1cccnc1)[C@H](C)CO2, the inhibition is reported as 5.23% (inactive).
For COc1ccc(OC)c(CN2CCN(C(=O)CNC(=O)c3cc(C)cc(C)c3)CC2)c1, the inhibition was -1.91% (inactive).
In the case of C=CCC1=C/C(=C\c2c(N)n3nc(CC(=O)N4CCOCC4)sc3nc2=O)C=C(OC)C1=O, the inhibition is reported as 31.6% (active).
O=C(CCN1C(=O)C2C3C=CC(C3)C2C1=O)Oc1ccc2ccccc2c1 (stereo unspecified) was tested, and the inhibition was 19.8% (active).
In the case of CO[C@H]1CN(C)C(=O)c2ccc(NC(=O)c3ccno3)cc2OC[C@@H](C)N(S(C)(=O)=O)C[C@H]1C, the inhibition is reported as 17% (active).
For Cc1cc(N2C(=O)C(O)=C(C(=O)c3ccc(C)o3)C2c2ccc(OCc3ccccc3)cc2)no1 (stereo unspecified), the inhibition was 19.4% (active).
For COc1ccc(S(=O)(=O)Nc2ccc3c(c2)C(=O)N([C@H](C)CO)C[C@@H](C)[C@H](CN(C)Cc2ccccc2)O3)cc1, the inhibition was 5.6% (inactive).
For CC(C)CCC(C)NC(=O)c1ccc2nccnc2c1 (stereo unspecified), the inhibition was 7.36% (inactive).
COc1ccc(-c2ocnc2C(=O)Nc2ccc3c(c2)CCC3)cc1 was tested, and the inhibition was 22.1% (active).
In the case of C=CCOc1cccc(C2C(C(=O)c3ccc(C)o3)=C(O)C(=O)N2c2nnc(C)s2)c1 (stereo unspecified), the inhibition is reported as -0.578% (inactive).
CCc1nnc(NS(=O)(=O)c2ccc(NC(=S)NC(=O)c3cccs3)cc2)s1 was tested, and the inhibition was 19.1% (active).
For O=C(Nc1cc(F)ccc1F)N[C@H]1CC[C@@H](CCn2cc(C3CCCC3)nn2)O[C@@H]1CO, the inhibition was -0.428% (inactive).
In the case of C=CC1=C(C(=O)O)N2C(=O)[C@@H](NC(=O)/C(=N/OCC(=O)O)c3csc(N)n3)[C@H]2SC1, the inhibition is reported as 30.9% (active).
In the case of CCN(CCn1cccn1)C(=O)CC1C(=O)NCCN1Cc1cccc(OC)c1OC (stereo unspecified), the inhibition is reported as 16.5% (active).
With CCOC(=O)N1CCN(C(=O)C[C@@H]2C[C@@]3(C(=O)OC)CC(C)(C)CC=C3N(Cc3ccco3)C2=O)CC1 the inhibition was -1.2% (inactive).
For Cc1cc([N+](=O)[O-])ccc1NS(=O)(=O)c1ccccc1, the inhibition was 4.53% (inactive).
In the case of CCOC(=O)c1c(-c2ccccc2)oc2cc(Br)c(O)cc12, the inhibition is reported as 0.164% (inactive).
With O=C(OCC(=O)N1CCOCC1)c1ccc2ccccc2c1 the inhibition was -8.77% (inactive).
With COc1ccc(NC(=O)Nc2ccc3c(c2)CC(=O)N([C@@H](C)CO)C[C@H](C)[C@@H](CN(C)Cc2ccc4c(c2)OCO4)O3)cc1 the inhibition was 3.53% (inactive).
With COc1ccc(CN(C)C[C@H]2Oc3c(NS(=O)(=O)c4ccc(C)cc4)cccc3C(=O)N([C@@H](C)CO)C[C@@H]2C)cc1 the inhibition was -2.22% (inactive).
Cc1noc(C)c1S(=O)(=O)N(C)C[C@H]1Oc2ccc(NC(=O)C3CCCCC3)cc2C(=O)N([C@H](C)CO)C[C@@H]1C was tested, and the inhibition was -3.3% (inactive).
With C[C@H]1CN([C@@H](C)CO)C(=O)c2cc(-c3cccc(F)c3)cnc2O[C@@H]1CN(C)C(=O)c1ccccn1 the inhibition was 0.073% (inactive).
In the case of COC1=C/C(=C/c2c(N)n3nc(CC(=O)N4CCOCC4)sc3nc2=O)C=CC1=O, the inhibition is reported as 15.9% (active).
With CCCNC(=O)Nc1ccc2c(c1)C(=O)N(C)C[C@H](OC)[C@H](C)CN(Cc1cccnc1)[C@@H](C)CO2 the inhibition was 0.086% (inactive).
For COc1ccc2c3c([nH]c2c1)[C@@H](CO)N(Cc1cccc(F)c1)CC31CN(CC2CC2)C1, the inhibition was 3.68% (inactive).
CC(C)c1ccc(C=NNc2ccc([N+](=O)[O-])cn2)cc1 was tested, and the inhibition was 1.24% (inactive).
With COc1cccc(S(=O)(=O)N(C)C[C@@H]2Oc3cc(C4=CCCCC4)ccc3S(=O)(=O)N([C@H](C)CO)C[C@H]2C)c1 the inhibition was 37.3% (active).
C[C@H](CO)N1C[C@H](C)[C@H](CN(C)Cc2ccc(Oc3ccccc3)cc2)Oc2c(NC(=O)CCCCCC(=O)Nc3ccccc3N)cccc2C1=O was tested, and the inhibition was 10.2% (inactive).
For CCNC(=O)[C@@H]1[C@@H](CO)[C@@H]2Cn3c(ccc(C4=CCCC4)c3=O)[C@H]1N2Cc1ccccc1, the inhibition was -12.8% (inactive).
In the case of CN1C(=O)c2cc(NC(=O)c3cccc(F)c3)ccc2OC[C@H]2O[C@@H](CC(=O)NCc3ccccc3Cl)CC[C@@H]21, the inhibition is reported as 6.51% (inactive).
In the case of Cc1cc(C=O)c(C)n1-c1ccc(NC2CCCCC2)c([N+](=O)[O-])c1, the inhibition is reported as 2.63% (inactive).
In the case of N#C[C@H]1[C@@H](c2ccccc2C2=CCCCC2)[C@H](CO)N1C(=O)c1ccccn1, the inhibition is reported as 2.41% (inactive).
With Cc1noc(C)c1NC(=O)N[C@H]1C=C[C@@H](CC(=O)Nc2ccccc2)O[C@H]1CO the inhibition was 1.42% (inactive).
For COCCN1C(=O)N[C@@H](c2ccccc2)C(C(=O)OC)=C1C, the inhibition was -1.66% (inactive).
For Cc1ccc(S(=O)(=O)N(C)C[C@H]2OCCCC[C@@H](C)Oc3ccc(NS(C)(=O)=O)cc3C(=O)N([C@H](C)CO)C[C@@H]2C)cc1, the inhibition was -1.35% (inactive).
In the case of C[C@H](CO)N1C[C@H](C)[C@H](CN(C)CC2CCCCC2)OCCCC[C@H](C)Oc2ccc(NC(=O)c3ccncc3)cc2C1=O, the inhibition is reported as 2.1% (inactive).
With COc1cc(C2C(C(=O)c3ccco3)=C(O)C(=O)N2c2cc(C)on2)ccc1OCc1ccccc1 (stereo unspecified) the inhibition was -4.04% (inactive).
With COc1ccc(NC(=O)Nc2ccc3c(c2)C(=O)N([C@@H](C)CO)C[C@@H](C)[C@@H](CN(C)C(=O)CCCN(C)C)OCCCC[C@@H](C)O3)cc1 the inhibition was -2.34% (inactive).
For C[C@@H](NC(=O)C[C@H]1C[C@H]2c3cc(NC(=O)C4CCOCC4)ccc3O[C@H]2[C@@H](CO)O1)c1ccccc1, the inhibition was -0.41% (inactive).
For CCC(=O)N[C@H]1CC[C@H](CCn2cc(-c3cccc(OC)c3)nn2)O[C@H]1CO, the inhibition was -2.52% (inactive).
In the case of C[C@H]1CN([C@@H](C)CO)S(=O)(=O)c2ccc(C#CCN(C)C)cc2O[C@@H]1CN(C)Cc1ccc(F)cc1, the inhibition is reported as -1.1% (inactive).
For COc1cc(/C=C2\C(=N)N3N=C(CC(=O)N4CCOCC4)SC3=NC2=O)cc(OC)c1OC, the inhibition was -5.1% (inactive).
For Cc1ccc(S(=O)(=O)N2C[C@H](O)COC[C@H]3O[C@H](CC(=O)N[C@H]4CCN(Cc5ccccc5)C4)CC[C@@H]32)cc1, the inhibition was -1.53% (inactive).
C[C@@H]1CN([C@H](C)CO)C(=O)c2cccc(NC(=O)Nc3ccccc3)c2O[C@@H]1CN(C)C(=O)NC1CCCCC1 was tested, and the inhibition was 3.35% (inactive).
For O=C(C[C@@H]1C=C[C@@H](NC(=O)C2CCC2)[C@H](CO)O1)NCC1CC1, the inhibition was -2.09% (inactive).
For Cc1noc(C)c1S(=O)(=O)Nc1ccc2c(c1)C(=O)N([C@H](C)CO)C[C@H](C)[C@H](CN(C)C(=O)NC1CCCCC1)OCCCC[C@H](C)O2, the inhibition was 0.076% (inactive).
O=C(C=CC(=O)Nc1ccc(F)cc1F)Nc1ccc(F)cc1F was tested, and the inhibition was 2.61% (inactive).
CC=Cc1ccc2n(c1=O)C[C@H]1[C@H](CO)[C@@H](C(=O)N3CCCCC3)N(Cc3ccccn3)[C@@H]21 (mixture of isomers) was tested, and the inhibition was 3.91% (inactive).
In the case of CC(C)CC#Cc1ccc2c(c1)O[C@@H](CN(C)C(=O)Nc1ccccc1F)[C@@H](C)CN([C@@H](C)CO)S2(=O)=O, the inhibition is reported as 18.7% (active).
With CCOC(=O)[C@]12CCCC=C1N(CCC1=CCCCC1)C(=O)[C@H](CC(=O)N1CCCCC1)C2 the inhibition was -0.497% (inactive).
For CC(C)CC#Cc1ccc2c(c1)O[C@@H](CN(C)C(=O)c1ccccc1F)[C@H](C)CN([C@H](C)CO)S2(=O)=O, the inhibition was 6.8% (inactive).
With O=C(C[C@H]1C[C@H]2c3cc(NC(=O)C4CCC4)ccc3O[C@H]2[C@@H](CO)O1)NCc1ccc(Cl)cc1 the inhibition was 0.855% (active).
For CC(C)CN(C(=O)c1cccc(S(=O)(=O)N2CCCCC2)c1)C1CCS(=O)(=O)C1 (stereo unspecified), the inhibition was -1.89% (inactive).
With CC(C)NC(=O)N(C)C[C@@H]1Oc2ccc(NC(=O)C3CC3)cc2C(=O)N([C@@H](C)CO)C[C@H]1C the inhibition was 0.185% (inactive).
Cc1ccc(S(=O)(=O)N[C@H]2CC[C@@H](CC(=O)N3CCc4ccccc4C3)O[C@H]2CO)cc1 was tested, and the inhibition was -2.83% (inactive).
With CN(C)CC(=O)N[C@@H]1C[C@@H]2O[C@H](CO)CC[C@@H]2O[C@@H]1CCc1ccc(C#Cc2ccccc2)cc1 the inhibition was -2.33% (inactive).
For O=C(Cc1ccccc1)N1C[C@H]2[C@@H](c3ccccc31)[C@H](CO)N2C(=O)c1ccc(F)cc1, the inhibition was 0.689% (inactive).
With O=C(c1cccs1)N(Cc1cc2ccccc2[nH]c1=O)CC1CCCO1 (stereo unspecified) the inhibition was 0.632% (inactive).

From PubChem BioAssay AID652115 (Broad Institute, 2013)
